From PubChem BioAssay come the findings set out here.

The structures appear in SMILES notation. The source made the active and inactive calls.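 How the source made its calls, unless noted: active means NADPH fluorescence slope more negative than the mean of all samples by about 3 SD, 99.7% confidence; inactive means the rest.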

A short description of assay [1]: inhibitors of TNFa-induced NFkB p65 translocation, primary screen, imaging, HUVEC, MLSMR starter and 10KST1 sets (AID 438;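 active means inhibition above 20% together with a positive visual image hit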;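 further: compound added about 3h40 before a 20 min TNFalpha stimulation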;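 on inhibition: signal is the nuclear over cytoplasmic p65 intensity ratio per well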). Conditions: HUVEC TNFa-induced p65 nuclear translocation; cell count: measured here: nuclei count (cytotoxicity indicator), at 2.08 µM; inhibition: at 2 µM, stronger effect = higher value, 0% TNFa-plus-vehicle, 100% no-TNFa wells.
Assay [2] is described as follows: inhibitors of mutant huntingtin aggregation, primary screen, imaging, exon1htt(103Q)mCFP cells, high-content imaging (AID 483;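 active means visual image review flags a hit and inhibition of aggregation exceeds 20%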;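 further: compound exposure lasted 3 days before fixation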;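 on nuclei count: percent of the per-plate median nuclei count of sample wells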). Conditions: exon1htt(103Q)mCFP cell line, aggregate imaging, at 2 µM; inhibition of aggregation: stronger effect = higher value; nuclei count: measured here: cell count, toxicity.
Assay [3] is described as follows: inhibitors of E-selectin induction by TNFa, primary screen, imaging, HUVEC, immunofluorescence, MLSMR starter and 10KST1 sets (AID 487;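 active means visually confirmed hit in the image check and inhibition above 20%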;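 on inhibition: signal is fraction of cell area covered by stained E-selectin grains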;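 on nuclei count: 100% = median nuclei count of all wells on the same plate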). The following applies: HUVEC TNFalpha-induced E-selectin immunofluorescence imaging, at 2 µM; inhibition: stronger effect = higher value; nuclei count: measured here: cell number, toxicity.
The target of assay [4] is Voltage-gated potassium channel subunit beta-2 (Rattus norvegicus) (UniProt P62483). Briefly: KvBeta enzyme negative modulators, primary screen, biochemical, NADPH fluorescence (AID 622;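 active means fluorescence slope higher than the sample average by over 3 SD, cut at about -0.22 in these data, passing the limit was not always enough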;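 further: slope of raw intensity against log time taken from 70 to 1610 s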). The following applies: recombinant KvBeta, 4-cyanobenzaldehyde reduction, at 10 µM, stronger effect = higher value.
Sequence of Voltage-gated potassium channel subunit beta-2 (Rattus norvegicus) (P62483 whole entry, looked up): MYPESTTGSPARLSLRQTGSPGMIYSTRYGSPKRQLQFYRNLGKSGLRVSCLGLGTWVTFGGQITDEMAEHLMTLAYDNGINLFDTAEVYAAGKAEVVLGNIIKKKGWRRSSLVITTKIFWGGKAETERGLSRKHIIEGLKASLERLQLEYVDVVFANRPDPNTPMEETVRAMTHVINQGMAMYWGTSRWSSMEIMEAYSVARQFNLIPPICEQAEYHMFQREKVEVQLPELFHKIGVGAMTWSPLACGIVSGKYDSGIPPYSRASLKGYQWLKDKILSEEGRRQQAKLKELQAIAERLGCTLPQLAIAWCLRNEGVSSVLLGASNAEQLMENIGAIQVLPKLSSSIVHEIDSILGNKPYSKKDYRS
Assay [5] shares this target. The assay is described as follows: KvBeta positive modulators, primary screen, biochemical, NADPH fluorescence (AID 623).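 Further: fluorescence intensity change per second fitted from 20 to 320 s.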 The following applies: Recombinant KvBeta, NADPH fluorescence decrease slope, 10 min; at 10 µM; stronger effect = lower value.
The target of assay [6] is Alpha-2C adrenergic receptor (Homo sapiens) (UniProt P18825). The assay is described as follows: modulators of alpha2C/GIRK thallium flux, primary screen, cell-based, HEK293 alpha2C/GIRK1/2 (AID 624;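 active means fluorescence slope after compound addition differing from the mean of all screened samples at 99.7% confidence, in either direction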;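 further: slope of fluorescence ratio to pre-addition baseline per second over 15 to 24 s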). The following applies: thallium flux BTC fluorescence, at 10 µM, actives lie on both sides.
Sequence of Alpha-2C adrenergic receptor (Homo sapiens) (P18825 whole entry, looked up): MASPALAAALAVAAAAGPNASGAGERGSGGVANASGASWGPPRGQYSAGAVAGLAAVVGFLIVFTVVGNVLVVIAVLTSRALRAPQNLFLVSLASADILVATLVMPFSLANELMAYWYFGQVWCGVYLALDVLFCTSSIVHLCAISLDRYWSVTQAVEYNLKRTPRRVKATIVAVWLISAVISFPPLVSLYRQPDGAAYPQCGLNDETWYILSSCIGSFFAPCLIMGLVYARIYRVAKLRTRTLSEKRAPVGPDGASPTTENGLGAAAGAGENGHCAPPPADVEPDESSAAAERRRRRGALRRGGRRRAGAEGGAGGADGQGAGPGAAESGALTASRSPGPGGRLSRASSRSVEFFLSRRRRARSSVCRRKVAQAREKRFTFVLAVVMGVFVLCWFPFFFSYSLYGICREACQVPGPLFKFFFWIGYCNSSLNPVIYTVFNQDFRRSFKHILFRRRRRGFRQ
Assay [7] can be described thus: inhibitors of Sendai virus-induced IRF3 signaling, primary screen, TLR/RLR signaling modifier project, cell-based, Sendai virus stimulus, luciferase, 10K MLSCN set (AID 602276;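 active means inhibition at or above 50% at 10 µM; inactive means inhibition below 50%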;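 further: firefly luciferase from ISG56 promoter only with Renilla not read in this screen; 0% = Sendai virus plus DMSO and 100% = medium plus DMSO without virus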). Conditions: HEK293 RL24 IRF3 luciferase reporter, at 10 µM, stronger effect = higher value.
Assay [8] is described as follows: inhibitors of poly I:C-induced TLR3 signaling, primary screen, cell-based, poly I:C stimulus, luciferase, 10K MLSCN set (AID 602277;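 active means inhibition of the reporter signal at or above 50%; inactive means inhibition below 50%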). The following applies: HEK293-TLR3 RL24 IRF3 luciferase reporter, at 10 µM, stronger effect = higher value.

Turning to `COc1ccccc1C1CC(c2ccc(C)cc2)Nc2ncnn21` (centres undefined), the cell count in assay [1] is 332. The inhibition is 0.7% (inactive) in assay [1], -37.9% (inactive) in assay [3], -7.75% (inactive) in assay [7] and -0.278% (inactive) in assay [8]. Also, in assay [2], the inhibition of aggregation was -31.6% (inactive). In addition, the nuclei count in assay [2] is 109%; in assay [3], 119%. The fluorescence slope in assay [4] is -0.425 (inactive). In addition, the NADPH fluorescence slope in assay [5] was 4.9e-05 (inactive). Further, the slope in assay [6] is 0.00745 (inactive).
Turning to `CC(C)Cc1nnc(NS(=O)(=O)c2ccc(Cl)cc2)s1`, the cell count in assay [1] amounted to 652. The inhibition in assay [1] was 5.4% (inactive); in assay [3], -21.2% (inactive); in assay [7], 12.6% (inactive); in assay [8], 27.6% (inactive). For the same compound, in assay [2], the inhibition of aggregation is -9.3% (inactive). The nuclei count in assay [2] and in assay [3] was 112% in each case. In assay [4], the fluorescence slope was -0.541 (inactive). For the same compound, the NADPH fluorescence slope in assay [5] was 4.8e-06 (inactive). In assay [6], the slope is 0.0081 (inactive).
Turning to `CCCCNC(=O)C(C#N)c1nc2ccccc2nc1N1CCCC1` (centres undefined), the cell count in assay [1] stood at 289. The inhibition is -6.5% (inactive) in assay [1], 9% (inactive) in assay [3], 16.3% (inactive) in assay [7] and 14% (inactive) in assay [8]. In addition, the inhibition of aggregation in assay [2] is 22.5% (inactive). Besides, the nuclei count in assay [2] turned out to be 78.4%; in assay [3], 52.3%. Further, the fluorescence slope in assay [4] is -0.235 (inactive). Also, in assay [5], the NADPH fluorescence slope was -1.3e-05 (inactive). Also, the slope in assay [6] was 0.00359 (inactive).
As for `COc1ccccc1N1CCN(C(=O)CN(Cc2ccc(Cl)cc2)S(C)(=O)=O)CC1`, in assay [1], the cell count was found to be 458. Moreover, the inhibition in assay [1] is -7.3% (inactive); in assay [3] it was -130% (inactive); in assay [7] it was 17.3% (inactive); in assay [8], 24.8% (inactive). Further, the inhibition of aggregation in assay [2] was -18.6% (inactive). Further, the nuclei count in assay [2] turned out to be 112%; in assay [3], 174%. Also, in assay [4], the fluorescence slope was -0.49 (inactive). Besides, the NADPH fluorescence slope in assay [5] is 7.6e-06 (inactive). In addition, the slope in assay [6] is 0.00623 (inactive).
In the case of `CC(C)[C@H](NC(=O)OC(C)(C)C)c1nnc(SCc2cccc(F)c2)o1`, in assay [1], the cell count was found to be 859. Further, the inhibition is 0% (inactive) in assay [1], -63.9% (inactive) in assay [3], 9.92% (inactive) in assay [7] and 19.5% (inactive) in assay [8]. Also, the inhibition of aggregation in assay [2] was 15.1% (inactive). Moreover, the nuclei count came out at 101% in assay [2] and 122% in assay [3]. Besides, in assay [4], the fluorescence slope is -0.46 (inactive). The NADPH fluorescence slope in assay [5] is -4.1e-06 (inactive). Also, the slope in assay [6] was 0.00385 (inactive).
Turning to `Cn1c(SCC(=O)c2cc3ccccc3o2)nnc1-c1ccccc1`, in assay [1], the cell count was 621. Moreover, the inhibition in assay [1] is 8% (inactive); in assay [3], -44.5% (inactive); in assay [7] it was 10.2% (inactive); in assay [8], 16.3% (inactive). Further, the inhibition of aggregation in assay [2] is -8.5% (inactive). Moreover, the nuclei count was determined as 66% in assay [2] and 106% in assay [3]. The fluorescence slope in assay [4] is -0.527 (inactive). Moreover, the NADPH fluorescence slope in assay [5] was -2.6e-05 (inactive). Moreover, the slope in assay [6] was 0.00718 (inactive).
With `Cc1nnc(SCc2ccccc2F)n1NCc1cccs1`, in assay [1], the cell count was 767. Also, the inhibition in assay [1] was -3.9% (inactive); in assay [3] it was -71% (inactive); in assay [7] it was -2.84% (inactive); in assay [8], -9.57% (inactive). For the same compound, in assay [2], the inhibition of aggregation was -8.1% (inactive). Moreover, the nuclei count in assay [2] amounted to 106%; in assay [3] it was 113%. Moreover, the fluorescence slope in assay [4] is -0.47 (inactive). The NADPH fluorescence slope in assay [5] was -4.7e-05 (inactive). The slope in assay [6] was 0.00631 (inactive).
As for `CCn1nc(C)c(NC(=O)c2cc(Br)ccc2Cl)c1C`, the cell count in assay [1] came to 497. Further, the inhibition is -5.8% (inactive) in assay [1], -17.6% (inactive) in assay [3], 14.4% (inactive) in assay [7] and 25% (inactive) in assay [8]. Besides, the inhibition of aggregation in assay [2] was -21.4% (inactive). Besides, the results for the nuclei count in assay [2] and in assay [3] were 111% and 115%, respectively. Also, the fluorescence slope in assay [4] is -0.445 (inactive). The NADPH fluorescence slope in assay [5] was -0.000104 (inactive). Also, the slope in assay [6] is 0.00617 (inactive).
As for `O=C(Nc1nccs1)c1cccc(NC(=O)C2CC2)c1`, the cell count in assay [1] was 411. For the same compound, the inhibition in assay [1] was -0.5% (inactive); in assay [3], -19% (inactive); in assay [7], 2.3% (inactive); in assay [8], -13.6% (inactive). The inhibition of aggregation in assay [2] was -6.6% (inactive). The nuclei count stood at 98% in assay [2] and 116% in assay [3]. Moreover, in assay [4], the fluorescence slope is -0.409 (inactive). Besides, the NADPH fluorescence slope in assay [5] was -3.4e-05 (inactive). In addition, in assay [6], the slope was 0.00472 (inactive).
For the compound `COc1ccc(C)cc1-n1c(N)c(C#N)c(C#N)c1-c1ccc(OC)c(OC)c1OC`, the cell count in assay [1] came to 676. Besides, the inhibition in assay [1] is -3.9% (inactive); in assay [3] it was -9.7% (inactive); in assay [7] it was 12% (inactive); in assay [8], 32.6% (inactive). For the same compound, the inhibition of aggregation in assay [2] is 16.9% (inactive). The nuclei count in assay [2] stood at 86%; in assay [3] it was 105%. Besides, the fluorescence slope in assay [4] is -0.537 (inactive). The NADPH fluorescence slope in assay [5] is 2.9e-05 (inactive). The slope in assay [6] is 0.00611 (inactive).
Consider `CCOC(=O)C1CCN(C(=O)COc2ccc(Cl)cc2Cl)CC1`, for which, in assay [1], the cell count is 705. The inhibition in assay [1] was -5.1% (inactive); in assay [3], 4.3% (inactive); in assay [7] it was 3.61% (inactive); in assay [8], 14.2% (inactive). In assay [2], the inhibition of aggregation is 8% (inactive). The nuclei count in assay [2] was 103%; in assay [3] it was 104%. Besides, in assay [4], the fluorescence slope is -0.613 (inactive). For the same compound, the NADPH fluorescence slope in assay [5] is -1.6e-05 (inactive). In addition, the slope in assay [6] is 0.00593 (inactive).
As for `Cc1ccccc1-n1c(Cn2c(=O)sc3ccccc32)nnc1SCC(N)=O`, the cell count in assay [1] stood at 542. Besides, the inhibition is 4.5% (inactive) in assay [1], -28.8% (inactive) in assay [3], 16.4% (inactive) in assay [7] and 25.2% (inactive) in assay [8]. In assay [2], the inhibition of aggregation was 4.1% (inactive). In addition, the nuclei count turned out to be 110% in assay [2] and 111% in assay [3]. The fluorescence slope in assay [4] is -0.518 (inactive). Further, in assay [5], the NADPH fluorescence slope was -3.8e-05 (inactive). Moreover, in assay [6], the slope was 0.00845 (inactive).
As for `c1ccc(CNc2c3c(nc4ncnn24)CCCC3)nc1`, the cell count in assay [1] amounted to 912. Further, the inhibition was 2.1% (inactive) in assay [1], -39.1% (inactive) in assay [3], 15.7% (inactive) in assay [7] and 13.9% (inactive) in assay [8]. Besides, the inhibition of aggregation in assay [2] is -30.3% (inactive). Besides, the nuclei count was 102% in assay [2] and 111% in assay [3]. In assay [4], the fluorescence slope is -0.542 (inactive). For the same compound, in assay [5], the NADPH fluorescence slope was -9.4e-06 (inactive). Moreover, the slope in assay [6] is 0.00501 (inactive).
For the compound `CC(=O)OC1c2ccccc2C(=O)N1Cc1ccccc1Cl` (centres undefined), the cell count in assay [1] came to 468. In addition, the inhibition in assay [1] is -2.8% (inactive); in assay [3] it was -13.3% (inactive); in assay [7], 4.84% (inactive); in assay [8], 27.6% (inactive). Further, the inhibition of aggregation in assay [2] was 34% (inactive). Further, the nuclei count in assay [2] is 61%; in assay [3], 106%. In assay [4], the fluorescence slope is -0.552 (inactive). The NADPH fluorescence slope in assay [5] is -4.6e-05 (inactive). In addition, the slope in assay [6] was 0.00651 (inactive).
